Reference: PubChem BioAssay (NCI)
Compounds without any hit were thinned out: in the full panel of roughly 83,000, 20% have a hit.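 Cells were grown in 96-well plates and exposed to the test compound at a single concentration for 48 hours; results are reported as percent growth, with values below 10 considered active.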 A number with no mark means an inactive call. The source made the active and inactive calls.

Each compound was assayed on HL-60(TB) leukemia (assay: NCI-60 one-dose screen, 48 h (100 = growth as untreated, 0 = no growth, -100 = all killed)). Details: 10 µM unless noted.

| Structure (SMILES) | growth |
| --- | --- |
| Cn1cc2c(c1)-c1c(sc3nc(-c4ccc(NC(=O)Nc5cc(C(C)(C)C)on5)cc4)cn13)CC2 | 12.4% |
| COc1ccc(/C=N/Nc2nc(N/N=C/c3ccc(OC)cc3O)nc(N3CCOCC3)n2)c(O)c1 | 30.9% |
| COc1ccc(C(=O)c2c(N)c(C#N)cn2-c2cccc(OC)c2)cc1 | 3.83% (active) |
| O=C(CSc1nnc(-c2ccc3nc(-c4ccc(Cl)cc4)[nH]c3c2)o1)Nc1ccc(C(=O)/C=C/c2ccc(Cl)cc2)cc1 | 86% |
| C(=N\Nc1nc(N/N=C/c2ccc3c(c2)OCO3)nc(N2CCCCC2)n1)/c1ccc2c(c1)OCO2 | 60.4% |
| CC(=O)Nc1cc(F)cc(-c2ccc3[nH]cc(-c4ccccc4)c3n2)c1 | 7.81% (active) |
| O=C(CCCCCCN1CC(=O)N2[C@@H](c3cccs3)c3[nH]c4ccccc4c3C[C@H]2C1=O)NO | 100% |
| O=C(Nc1ccccc1)Nc1nc2ccc([N+](=O)[O-])cc2s1 | -35.9% (active) |
| Oc1ccc(-c2nnc(SCc3ccc(O)c4ncccc34)n2-c2ccccc2)cc1 | 1.26% (active) |
| CN1CCN(c2ccc(Nc3nc(NCCNS(=O)(=O)c4ccccc4)c4sccc4n3)cc2)CC1 | 103% |
| CCn1c2ccc(/C=N/N(C)S(=O)(=O)CCN(C)C)cc2c2cc(/C=N/N(C)S(=O)(=O)CCN(C)C)ccc21 | 42.5% |
| CC[C@]12C=CCN3CC[C@]4(C(=C(C(=O)OC)C1)Nc1cc5c(cc14)[C@@H]1[C@H](O5)[C@@H](O)[C@@]4(CC)CC(C(=O)OC)=C5Nc6cc(OC)ccc6[C@@]56CCN1[C@@H]46)[C@@H]32 | 5.09% (active) |
